# Measured values reported in the supplement of paper PMC6897291.
# Key:
# U-2932 [1] = assay: growth inhibition by drug alone (1 - RLU/untreated control) (fraction); higher = stronger inhibition; conditions: 177Lu-lilotomab satetraxetan 0 ug/ml
# Method in brief: (§1)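 A radiolabelled anti-CD37 antibody conjugate (~600 MBq/mg) was applied for 18 h at 0.5 µg/ml to RIVA and 1 µg/ml to U-2932 cells, with untreated cells run alongside. All cells were washed and seeded at 3,000 cells/well onto library-printed plates at 10/100 nM (RIVA) or 10/1,000 nM (U-2932). Growth inhibition was based on RealTime-Glo luminescence compared with untreated no-drug wells. Daily reads began on day 3 after 1 h at 37°C, with each value being 1 − RLU/mean of the 48 such wells on that plate.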
# RIVA [2] = assay: as above; conditions: 177Lu-lilotomab satetraxetan 0 ug/ml
# Method in brief: as §1
# U-2932 [3] = assay: growth inhibition by drug plus 177Lu-lilotomab satetraxetan (1 - RLU/untreated control) (fraction); higher = stronger inhibition; conditions: 177Lu-lilotomab satetraxetan 1 ug/ml
# Method in brief: as §1
# RIVA [4] = assay: as above; conditions: 177Lu-lilotomab satetraxetan 0.5 ug/ml
# Method in brief: as §1
SMILES,"growth inhibition by drug alone (U-2932 [1]; 10 nM, time (day): 3)","growth inhibition by drug alone (U-2932 [1]; 10 nM, time (day): 4)","growth inhibition by drug alone (U-2932 [1]; 10 nM, time (day): 5)","growth inhibition by drug alone (U-2932 [1]; 10 nM, time (day): 6)","growth inhibition by drug alone (U-2932 [1]; 1000 nM, time (day): 3)","growth inhibition by drug alone (U-2932 [1]; 1000 nM, time (day): 4)","growth inhibition by drug alone (U-2932 [1]; 1000 nM, time (day): 5)","growth inhibition by drug alone (U-2932 [1]; 1000 nM, time (day): 6)","growth inhibition by drug alone (RIVA [2]; 10 nM, time (day): 3)","growth inhibition by drug alone (RIVA [2]; 10 nM, time (day): 4)","growth inhibition by drug alone (RIVA [2]; 10 nM, time (day): 5)","growth inhibition by drug alone (RIVA [2]; 10 nM, time (day): 6)","growth inhibition by drug alone (RIVA [2]; 100 nM, time (day): 3)","growth inhibition by drug alone (RIVA [2]; 100 nM, time (day): 4)","growth inhibition by drug alone (RIVA [2]; 100 nM, time (day): 5)","growth inhibition by drug alone (RIVA [2]; 100 nM, time (day): 6)","growth inhibition by drug plus 177Lu-lilotomab satetraxetan (U-2932 [3]; 10 nM, time (day): 3)","growth inhibition by drug plus 177Lu-lilotomab satetraxetan (U-2932 [3]; 10 nM, time (day): 4)","growth inhibition by drug plus 177Lu-lilotomab satetraxetan (U-2932 [3]; 10 nM, time (day): 5)","growth inhibition by drug plus 177Lu-lilotomab satetraxetan (U-2932 [3]; 10 nM, time (day): 6)","growth inhibition by drug plus 177Lu-lilotomab satetraxetan (U-2932 [3]; 1000 nM, time (day): 3)","growth inhibition by drug plus 177Lu-lilotomab satetraxetan (U-2932 [3]; 1000 nM, time (day): 4)","growth inhibition by drug plus 177Lu-lilotomab satetraxetan (U-2932 [3]; 1000 nM, time (day): 5)","growth inhibition by drug plus 177Lu-lilotomab satetraxetan (U-2932 [3]; 1000 nM, time (day): 6)","growth inhibition by drug plus 177Lu-lilotomab satetraxetan (RIVA [4]; 10 nM, time (day): 3)","growth inhibition by drug plus 177Lu-lilotomab satetraxetan (RIVA [4]; 10 nM, time (day): 4)","growth inhibition by drug plus 177Lu-lilotomab satetraxetan (RIVA [4]; 10 nM, time (day): 5)","growth inhibition by drug plus 177Lu-lilotomab satetraxetan (RIVA [4]; 10 nM, time (day): 6)","growth inhibition by drug plus 177Lu-lilotomab satetraxetan (RIVA [4]; 100 nM, time (day): 3)","growth inhibition by drug plus 177Lu-lilotomab satetraxetan (RIVA [4]; 100 nM, time (day): 4)","growth inhibition by drug plus 177Lu-lilotomab satetraxetan (RIVA [4]; 100 nM, time (day): 5)","growth inhibition by drug plus 177Lu-lilotomab satetraxetan (RIVA [4]; 100 nM, time (day): 6)"
Cc1ccc(C(=O)N(CCCN)[C@@H](c2nc3cc(Cl)ccc3c(=O)n2Cc2ccccc2)C(C)C)cc1,0.446,0.424,0.379,0.372,0.959,0.968,0.972,0.977,0.202,0.194,0.075,-0.26,0.918,0.931,0.939,0.943,0.393,0.409,0.426,0.465,0.965,0.973,0.98,0.984,0.652,0.647,0.659,0.655,0.94,0.962,0.971,0.979
CC(C)C[C@H](NC(=O)CNC(=O)c1cc(Cl)ccc1Cl)B1OC(=O)C(CC(=O)O)(CC(=O)O)O1,0.0922,0.0916,0.0981,-0.0316,0.985,0.984,0.984,0.984,-0.0185,0.0392,-0.0726,-0.362,0.319,0.4,0.359,0.21,0.0116,0.0804,0.149,0.155,0.984,0.985,0.986,0.988,0.542,0.596,0.606,0.609,0.64,0.701,0.698,0.645
CC1(C)CNc2cc(NC(=O)c3cccnc3NCc3ccncc3)ccc21 [Motesanib Diphosphate],0.0212,-0.0392,-0.0873,-0.298,-0.0958,-0.0733,-0.118,-0.248,-0.0638,-0.211,-0.283,-0.584,-0.22,-0.341,-0.349,-0.452,-0.0309,-0.0326,-0.0402,0.00139,-0.132,-0.033,-0.00123,0.0914,0.361,0.516,0.536,0.546,0.45,0.537,0.536,0.512
Cc1nn(-c2ccccc2)c(C)c1C=NN1CCN(Cc2ccccc2)CC1,0.0133,0.025,0.0751,0.189,-0.168,-0.0669,-0.0956,-0.16,-0.144,-0.164,-0.201,-0.467,-0.163,-0.151,-0.201,-0.307,-0.0548,-0.0219,0.00875,0.104,-0.251,-0.05,-0.0247,-0.0474,0.275,0.414,0.437,0.459,0.295,0.4,0.397,0.389
